Laboratory results taken from PubChem BioAssay (NCI).
This is part of a sample that, as a whole, favours compounds with a hit. Of some 79,000 tested, about 15% had one in any assay. Calls of active or inactive are those of the source. No stated cut-off is given here; in the data, active means growth inhibition above about 70%; inactive means the rest.

Assay: NCI Yeast Anticancer Drug Screen. Data for the sgs1 mgt1 strain (AID 161);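 further: 0% = growth of cultures given vehicle only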
Conditions: S. cerevisiae sgs1 mgt1 strain, at 5.0 µM (retest, dose inferred, filed as 0.5), active compounds read high
Outline: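 Inhibition of yeast growth, normalised to vehicle-treated controls, is reported for a strain bearing genetic alterations in DNA damage repair.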

Row | SMILES | growth inhibition
1 | COc1ccc2nc3cccc([N+](=O)[O-])c3c(NCCNCCN(C)C)c2c1 | 72% (active)
2 | Cc1cccc(/C=N/NC(=S)NC2CCCCC2)n1 | -25% (inactive)
3 | COC(=O)C(=O)c1c(-c2ccc(Cl)c(Cl)c2)[nH]c2[nH]n(-c3ccccc3)c(=O)c2c1=O | -3% (inactive)
4 | c1ccc([P+](CCN2Cc3ccccc3C2)(c2ccccc2)c2ccccc2)cc1 | 22% (inactive)
5 | Cc1cc(C)c2[s+]snc2c1 | -1% (inactive)
6 | CC(C)(Br)C(=O)/C=C/c1ccccc1 | 68% (inactive)
7 | Cc1ccc(S(=O)(=O)NC(=O)C2C(=O)CC3(CCCCC3)CC2=O)cc1 | 11% (inactive)
8 | NC(=S)N1N=C2c3ccccc3CC[C@H]2[C@@H]1c1ccc(Cl)cc1 | -15% (inactive)
9 | O=[N+]([O-])/C=C/c1cc2ccc3ccccc3c2[nH]1 | 88% (active)
10 | O=C1C(=C2CCCC2)CCC1CN1CCCCC1 (stereo unspecified) | 9% (inactive)
11 | OC(CC(O)(C(F)(F)F)C(F)(F)F)c1ccc(C(O)CC(O)(C(F)(F)F)C(F)(F)F)cc1 (stereo unspecified) | 26% (inactive)
12 | COc1cc2c(cc1OC)[C@@H](Nc1ccc(C#N)cc1)C1COC(=O)[C@@H]1C2c1cc(OC)c(O)c(OC)c1 (stereo partly specified) | 17% (inactive)
13 | O=c1cccccc1[O-].O=c1cccccc1[O-].O=c1cccccc1[O-].[Eu+3] | 65% (inactive)
14 | O=C1c2ccccc2C(=O)c2sc(Nc3ccccc3Cl)nc21 | 100% (active)
15 | NC(CCCCCCCCCCCCC(N)C(=O)c1ccccc1)C(=O)c1ccccc1 (stereo unspecified) | -10% (inactive)
16 | CC1=C(C)C(=O)C2=C(OCCO2)C1=O | -10% (inactive)
